Measurements reported in PubChem BioAssay (Tox21).
Where “and” joins values, the source holds several entries; their conditions need not be identical. Identical values can stand only once. Records with an inconclusive call do not appear. Entries that show only a call come without a potency. Calls of active or inactive are those of the source. Calls come from the whole dose curve; as a rule, active = well fitted cell-killing curve with a large enough effect in the repeat runs; inconclusive = weak or mixed curves, or effect the other way; inactive = flat fitted curve, though single readings scatter.
Potency is the fitted concentration of half-maximal effect.

Assay: qHTS assay to identify small molecule agonists of the sonic hedgehog signaling (Shh) pathway - cell viability counter screen (AID 1259366); note: nearly all actives have a fitted effect of over 50% in size
Settings: NIH/3T3 Gli1-Luc viability, CellTiter-Fluor, 24 h; series mostly up to 92.4 µM
Excerpt: National Center for Advancing Translational Sciences [NCATS]
NIH Chemical Genomics Center [NCGC]
U.S. Environmental Protection Agency [EPA]
National Institutes of Environmental Health Sciences [NIEHS]
National Toxicology Program [NTP]
U.S. Food and Drug Administration [FDA]
The sonic hedgehog (Shh) pathway is essential for normal embryonic development. Dysregulation of the Shh pathway can cause severe developmental defects in organs. Therefore chemicals that interfere with the pathway are potential developmental toxicants. A cell line designated 3T3Gli1-Luc (DMB/OARSA/CFSAN/FDA, Laurel, MD), a NIH/3T3 derived clone containing stably integrated Gli1-Luc reporter is used to detect chemical interference of the Shh pathway, by changes in the expression of the firefly Luc gene under the control of the Gli1 transcriptional response element. This cell line was used to screen Tox21 libraries for identifying and prioritizing the potential developmental toxicants that interfere Shh pathway. The cytotoxicity of the compounds was tested in parallel by measuring the cell viability using CellTiter-Fluor assay system (Promega, Madison, WI) in the same wells.
Tox21 Assay Protocol Summary:
3T3 Gli1-Luc cells were dispensed at 2,000 per well in 5uL of culture medium into white solid bottom 1536-well plates (Greiner Bio-One, Monroe, NC) using a Multidrop Combi (Thermo Scientific, Waltham, MA) dispenser. The assay plates were incubated at 37 C and 5% CO2 for 4hr, and then 23nL of compounds dissolved in DMSO and positive control were transferred using a Pintool station (Wako, San Diego, CA). The assay plates were incubated at 37C and 5% CO2 for 24hr. For viability read, after 23hr of compound treatment, 1uL of CellTiter-Fluor reagent (Promega Corporation, Madison, WI) was added to each well of the assay plates using Flying Reagent Dispenser (FRD, Aurora Discovery, San Diego, CA) and incubated the assay plates at 37C for 1hr. The fluorescence signal was quantified using a ViewLux plate reader (Perkin Elmer, Shelton, CT).
For O=C(Nc1ccc(F)cc1F)c1cccnc1Oc1cccc(C(F)(F)F)c1, the Potency was “inactive”.
In the case of O=C1C2(Cl)C3(Cl)C4(Cl)C(Cl)(Cl)C5(Cl)C3(Cl)C1(Cl)C5(Cl)C24Cl (stereo not given), the Potency is reported as 26.9 µM (active).
For COc1c2c(cc3c1OCO3)CCN(C)C2, the Potency was “inactive”.
In the case of O=c1[nH]c(Cl)c(Cl)cc1Cl, the Potency is reported as “inactive”.
In the case of Cc1ccc(C)c2ccccc12, the Potency is reported as “inactive”.
For CCC1(CC)C(=O)N=C(O)NC1=O, the Potency was “inactive”.
For C#CCO, the Potency was “inactive”.
In the case of CCOP(=S)(OCC)Oc1cc(C)nc(N(CC)CC)n1, the Potency is reported as “inactive”.
In the case of COC(=O)c1cc(Oc2ccc(Cl)cc2Cl)ccc1[N+](=O)[O-], the Potency is reported as “inactive”.
With C=Cc1cccc(CCl)c1 the Potency was “inactive”.
For N#CSCc1ccccc1, the Potency was “inactive”.
With CCC[CH2][Sn]([CH2]CCC)([CH2]CCC)[CH2]CCC the Potency was 13.7 µM (active).
With C=CC(=O)[O][Sn]([CH2]CCC)([CH2]CCC)[CH2]CCC the Potency was 0.243 µM (active).
For CC1(C)C(C=C(Cl)Cl)C1C(=O)OC(C#N)c1ccc(F)c(Oc2ccccc2)c1 (stereo not given), the Potency was “inactive”.
In the case of CCc1cccc(C)c1N(C(=O)CCl)[C@@H](C)COC, the Potency is reported as “inactive”.
With O=C(O)CCCCCCNC1c2ccccc2CCc2ccccc21 the Potency was “inactive”.
In the case of CC(=O)[O-].CC(=O)[O-].O.O.O.[Pb+2], the Potency is reported as “inactive”.
In the case of CCOP(=O)(OCC)Oc1cc(C)nc(C(C)C)n1, the Potency is reported as “inactive”.
In the case of Brc1ccc(Oc2ccc(Br)cc2Br)c(Br)c1, the Potency is reported as “inactive”.
With CCCCn1cc[n+](C)c1 (tested in a mixture with another compound) the Potency was “inactive”.
For Cc1nn(-c2cc(NS(C)(=O)=O)c(Cl)cc2Cl)c(=O)n1C(F)F, the Potency was “inactive”.
With CC(=O)[O-].CC(=O)[O-].O.O.[Zn+2] the Potency was “inactive”.
In the case of [O]=[Cr](=[O])([OH])[O][Cr](=[O])(=[O])[OH], the Potency is reported as 30.9 µM (active) and 30.6 µM (active).
In the case of [Cl-].[Cl-].[Sn+2], the Potency is reported as “inactive”.
With CCOC(=O)CCN(SN(C)C(=O)Oc1cccc2c1OC(C)(C)C2)C(C)C the Potency was “inactive”.
For CN1C(=O)[C@@H](NC(=O)c2cc3ccccc3[nH]2)N=C(c2ccccc2)c2ccccc21, the Potency was “inactive”.
In the case of CCCCCCCCCCCCCCn1cc[n+](C)c1, the Potency is reported as 17.3 µM (active) and 24.1 µM (active).
In the case of OCC(Br)CBr (stereo not given), the Potency is reported as “inactive”.
In the case of Nc1c(Cl)c(Cl)c(Cl)c(Cl)c1Cl, the Potency is reported as “inactive”.
With CCC[CH2][Sn]([CH2]CCC)([CH2]CCC)[O][Sn]([CH2]CCC)([CH2]CCC)[CH2]CCC the Potency was 0.212 µM (active).
With N#Cc1ccc(N(CC(N)=O)CC(F)(F)F)cc1C(F)(F)F the Potency was “inactive”.
With CCCCCON=O the Potency was “inactive”.
For Nc1ccccc1-c1ccccc1, the Potency was “inactive”.
In the case of COP(=O)(OC)O/C(=C\Cl)c1cc(Cl)c(Cl)cc1Cl, the Potency is reported as “inactive”.
For Oc1cc(Cl)c(Cl)c(Cl)c1Cl, the Potency was “inactive”.
With COP(=S)(OC)Oc1ccc([N+](=O)[O-])c(C)c1 the Potency was “inactive”.
For C#CC1(O)CCCCC1, the Potency was “inactive”.
With Oc1cccc(Cl)c1Cl the Potency was “inactive”.
In the case of CCN1CCC2(CC1)COc1cc3c(cc12)N(C(=O)c1ccc(-c2ccc(-c4nnc(C)o4)cc2C)cc1)CC3, the Potency is reported as 63.3 µM (active).
For CCOP(=S)(NC(C)C)Oc1ccccc1C(=O)OC(C)C (stereo not given), the Potency was “inactive”.
